MCF10A rerep: induces DNA re-replication in MCF 10a normal breast cells. MCF 10A DNA re-replication, Hoechst nuclear intensity, 48 h. Potency, µM (top dose mostly 46.1 µM), without a hit: at the highest dose activity, positive = re-replication, actives largely listed as activators. 350,000 compounds, 2.9% hits. AID 624296; further: potency means the concentration at half of the fitted maximal effect; % of control where 0% means no effect; nearly all actives have a fitted effect of over 50% in size
KB-V1 MDR tox: kills drug-selected multidrug resistant KB-V1 cells | KB-V1 MDR cells viability, CellTiter-Glo, 72 h | 400,000 compounds, 3.4% hits | Potency, µM (top dose mostly 46.1 µM), actives largely listed as cytotoxic; further: potency means the concentration at half of the fitted maximal effect; on the % scale 0 is the no-effect control and ±100 the full control effect; nearly all actives have a fitted effect of over 60% in size
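Luminescent ATP read-out (CellTiter-Glo, 10 min) measures survival of drug-selected KB-V1 MDR cells after 72 h, 37 degrees C compound exposure. Medium: phenol-red-free DMEM, 10% FBS. Values from fitted concentration-response curves.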
KB-3-1 tox: kills parental KB-3-1 adenocarcinoma cells; KB-3-1 viability, CellTiter-Glo ATP luminescence, 72 h; Potency, µM (doses to about 46.1 µM), most hits filed as cytotoxic; 400,000 compounds, 1.4% hits; AID 1347075; further: potency means the concentration at half of the fitted maximal effect; on the % scale 0 is the no-effect control and ±100 the full control effect; nearly all actives have a fitted effect of over 60% in size
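Multi-concentration cytotoxicity screen in KB-3-1 cells grown in DMEM lacking phenol red with 10% FBS. After 72 h at 37 °C with compound, ATP-dependent luminescence was recorded.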
KCNH2 3.1 inh: blocks the human KCNH2 3.1 channel isoform. activity change, % (tested at about 1.8 µM). 340,000 compounds, 0.95% hits. U2OS KCNH2 3.1, thallium flux FluxOr; stronger effect = lower value;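 active means maximum activity change below -70%; inconclusive means maximum activity change from -70% to -50%; inactive means maximum activity change above -50%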;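 further: thallium influx rate constant from kinetic fluorescence after stimulation buffer; on the % scale 0 is the no-effect control and ±100 the full control effect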
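U2OS cells transduced with KCNH2 3.1 mutant virus (1.77 x 10^8 /mL, 4 h), plated overnight at 37 C, loaded 45 min with FluxOr dye plus Red40 quencher. Thallium flux rate constant from kinetic reads after stimulation buffer, normalised to controls.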
hERG WT inh: KCNH2 (human, wildtype) channel inhibition | U2OS, BacMam KCNH2, thallium flux FluxOr; stronger effect = lower value | AID 720551 | 340,000 compounds, 0.37% hits | activity change, % at 1.84 µM | Q12809;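 active means maximum activity change below -70%; inconclusive means maximum activity change between -70% and -50%; inactive means maximum activity change above -50%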; further: on the % scale 0 is the no-effect control and ±100 the full control effect
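U2OS cells transduced with wild-type KCNH2 virus are loaded with FluxOr dye for 45 min, and thallium flux is measured in kinetic reads before and after stimulation buffer. Rate constants are normalized to DMSO controls.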
SW480 rerep: inducers of DNA re-replication in SW480 colon cancer cells | SW480 DNA re-replication, Hoechst DNA content imaging, 48 h | Potency, µM (top dose mostly 46.1 µM), for the others: at the highest dose re-replication activation, most hits filed as activators | 340,000 compounds, 1.8% hits | AID 624297; further: potency means the concentration at half of the fitted maximal effect; % of control where 0% means no effect; nearly all actives have a fitted effect of over 55% in size
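Image-based read-out: total Hoechst fluorescence of nuclei (405 nm excitation, 500-530 nm emission), with hits raising the fraction of high-intensity nuclei. SW480 colon cells incubated 48 hr with compounds at 37 C.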
Starred values were filed as active, the others as inactive; i = inactive; ? = inconclusive; nt = no result given; + = active, no number; [ ] = another dose, or the depositor's remark. A selection: hits, their analogues and other compounds. The true share with any hit is near 7.6%. Unless noted, the call rests on the fitted dose curve; in most records, active means well fitted curve in the direction sought with a large enough effect; inconclusive means small, poorly fitted or top-dose-only effect, or another doubt; inactive means no such curve, though single readings can be large; an effect the other way counts as inactive or inconclusive.

SMILES	MCF10A rerep	KB-V1 MDR tox	KB-3-1 tox	KCNH2 3.1 inh	hERG WT inh	SW480 rerep
O=C(N/N=C/C=C/c1ccccc1)c1n[nH]c2c1CCC2	1.5µM*	1µM*	1.3µM*	-20	-13	2.1µM*
Cn1c(=O)[nH]c(=O)c2c1nc([N+](=O)[O-])n2Cc1ccccc1	2.1µM*	?	?	-4	4	-32%
Cc1ccc(Oc2c(C(F)(F)F)oc3cc(OCC(=O)NC4CCCCC4)ccc3c2=O)cc1	nt	i	i	nt	nt	nt
C=CCOc1ccccc1C(=O)/C=C1/C(=O)Nc2ccccc21	3.7µM*	i	?	-11	-2	?
CCN(C(=O)COC(=O)Cc1c[nH]c2ccccc12)C1CCS(=O)(=O)C1 (stereo unspecified)	-1%	?	i	16	-7	-4%
OC(CNCC1CCCO1)Cn1c2ccccc2c2ccccc21 (stereo unspecified)	-1%	i	i	-12	8	15%
CCOc1ccc(CN2CCN(Cc3[nH]c4ccc(OC)cc4c3C)CC2CCO)cc1 (stereo unspecified)	-35%	?	i	-107*	-73*	?
Cc1cccc(CCN(CC(=O)NCc2ccc(F)cc2)C(=O)c2csnn2)c1	0%	?	i	-108*	-3	-11%
CSc1ccc(/C=C(\C#N)C(=O)NC2CCCCC2C)cc1 (stereo unspecified)	18µM*	16µM*	?	12	1	?
Cc1cnc(Nc2nc3ccccc3o2)nc1C(=O)Nc1cccc(C(F)(F)F)c1	?	15µM*	16µM*	-2	1	?
O=C(Nc1ccccc1O)N1c2ccccc2Sc2ccccc21	?	i	i	-3	1	-4%
COc1ccc(OC)c2[nH]c(=O)c(CCNS(=O)(=O)c3ccccc3)cc12	-9%	16µM*	i	-26	-7	-5%
c1ccc(N2CCOCCOCCOCCOCCOCC2)cc1	-3%	i	i	-2	1	-1%
Cc1ccc(-n2ncc3c(NNC(=O)c4ccco4)ncnc32)cc1C	2%	i	i	18	-1	-14%
Cc1cccc(S(=O)Cc2ccc(C(=O)N3CCN(C(=O)c4ccco4)CC3)o2)c1 (stereo unspecified)	9%	i	i	14	15	0%
CCCCNS(=O)(=O)c1ccc2nc(-c3cccnc3)cc(C(=O)NCC(OC)OC)c2c1	0%	i	i	8	3	-8%
O=[N+]([O-])c1ccc2nonc2c1Nc1ccccc1	5%	i	i	6	6	0%
CC(=O)Nc1cc(C(=O)N2CCc3ccccc3C2)ccc1Sc1ccc(C)cc1	21µM*	?	i	-45	-32	2%
COc1ccc(NC(=O)c2cc3ccccc3oc2=O)c(OC)c1	7%	i	i	5	-24	0%
COc1ccc(-c2oc3c(c2-c2cnc(OC)nc2)C(O)CC3)cc1 (stereo unspecified)	nt	?	i	nt	nt	nt
COCCCNC(=O)c1ccc2c3c(onc13)-c1ccccc1C2=O	?	?	?	10	6	2%
Cc1nccc(-c2cccc(N/N=C(\C#N)C(=O)c3ccccc3)c2)n1	13%	?	?	-18	-13	?
Cc1ccc(OCC(=O)Nc2ccccc2N2CCCC2)c(C)c1	67%	i	i	-11	+	5%
COc1ccc(C(NC(=O)C(C)C)c2c(O)ccc3ccccc23)cc1 (stereo unspecified)	18µM*	i	?	-19	-10	?
CNC(=O)CN1C(=O)c2cccc3cccc1c23	-1%	i	i	15	-4	-3%
SMILES	MCF10A rerep	KB-V1 MDR tox	KB-3-1 tox	KCNH2 3.1 inh	hERG WT inh	SW480 rerep
CC1=Nc2cc(C(=O)NCc3ccccc3Cl)ccc2Sc2c(C)ccc(C)c21	nt	1.5µM*	1µM*	nt	nt	nt
Cc1ccc(C)c(CSc2nnc(-c3cccnc3)o2)c1	23%	18µM*	i	-16	19	1%
CC(C)C(=O)Nc1nc2cc3c(cc2s1)OCO3	-1%	i	i	-2	-7	-4%
CC(C)(C)C1CCc2onc(C(=O)Nc3cnn(Cc4ccc(F)cc4)c3)c2C1 (stereo unspecified)	?	2.6µM*	i	-24	11	?
Cc1nc2c(cnn2-c2ccccc2Cl)c(=O)n1-c1ccc(N2CCC(C)CC2)cc1	4%	6.5µM*	16µM*	8	-14	-1%
O=C(NCC(c1cccs1)N1CCOCC1)c1ccccc1NS(=O)(=O)c1cccc([N+](=O)[O-])c1 (stereo unspecified)	-10%	?	i	0	7	1%
CS(=O)(=O)N(CC(=O)Nc1ccc(S(=O)(=O)N2CCOCC2)cc1)c1cccc(F)c1	?	i	i	-13	-1	23µM*
O=C(c1cccs1)N(c1cccc(Cl)c1)C1C=CS(=O)(=O)C1 (stereo unspecified)	6%	i	i	3	1	8%
CCOc1ccc(-n2c(C)nnc2SCC(=O)N(CC)CC)cc1	14%	16µM*	i	2	5	-8%
Cc1ccc(N2C(=O)CSC23C(=O)N(CC(=O)NC2CCCCC2)c2ccccc23)cc1 (stereo unspecified)	nt	18µM*	i	nt	nt	nt
Cc1ccsc1C1NC(=O)c2c(sc3c2CCCC3)N1 (stereo unspecified)	?	15µM*	i	16	-1	-3%
COc1ccc(-c2noc(CNS(=O)(=O)c3ccc(Br)cc3)n2)cc1OC	nt	i	i	nt	nt	nt
Cc1onc(-c2ccccc2)c1C(=O)NC(=S)Nc1sc2c(c1C#N)CCCC2	?	i	i	4	-9	3%
COc1ccccc1/C=C1\CCC(C2CCCC2)C1=O (stereo unspecified)	18µM*	i	i	0	9	-2%
Cc1ccc(Nc2c3c(nc4ccccc24)CCC3)cc1F	nt	i	21µM*	nt	nt	nt
CN(C)P(=NC(=O)COc1ccc(Cl)cc1Cl)(N(C)C)N(C)C	0%	?	i	-2	-8	0%
O=C(NCCN1CCC(n2c(=O)[nH]c3ccccc32)CC1)c1ccc(F)c(C(F)(F)F)c1	nt	i	i	nt	nt	nt
Cc1ccccc1NC(=O)OCc1cccnc1Sc1ccc(Cl)cc1	0%	i	i	-6	-3	-7%
C/C(=N\Nc1cc(N2CCCCC2)nc(C)n1)c1ccc(Br)cc1	12µM*	?	?	-42	6	?
CC1CN=C(N(C(=O)Nc2ccccc2)C(C)c2ccccc2)S1 (stereo unspecified)	-3%	i	i	2	-7	-4%
O=C(Nc1ccccc1)c1nc(S(=O)(=O)Cc2ccccc2F)ncc1Cl	nt	i	i	nt	nt	nt

Screening results (PubChem BioAssay)
